# The list is not random: actives were taken first. Their share in the collection is about 0.9%.
# gsp antag = gsp mutant antagonism | gsp-mutant cells, cAMP HTRF, 30 min | Potency, µM (doses to about 76.9 µM), most hits filed as inhibitors | 340,000 compounds, 0.4% hits; calls by dose curve; cell line not stated here;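 note: intracellular cAMP measured with PDE inhibitor Ro 20-1724 present during compound exposure; nearly all actives have a fitted effect of over 65% in size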
#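 G418-selected cells were plated in DMEM/10% FBS for 16-24 h at 37C, then treated with compounds plus the PDE inhibitor […] (300 uM solution added) for 30 min at 37C. Intracellular cAMP was measured by HTRF after 30 min lysis at room temperature.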
# RXFP1 antag = RXFP1 (human) relaxin receptor antagonism; HEK293-RXFP1, relaxin-stimulated cAMP HTRF, 30 min; stronger effect = lower value; activity change, negative = inhibition, % at 57.5 µM; 350,000 compounds, 0.59% hits; Q9HBX9;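 active = activity change of -60% or lower, but not beyond a set lower limit; inconclusive = change between -60% and -40%, or beyond the set limit; inactive = change above -40%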
# Target sequence (Q9HBX9 whole entry, looked up): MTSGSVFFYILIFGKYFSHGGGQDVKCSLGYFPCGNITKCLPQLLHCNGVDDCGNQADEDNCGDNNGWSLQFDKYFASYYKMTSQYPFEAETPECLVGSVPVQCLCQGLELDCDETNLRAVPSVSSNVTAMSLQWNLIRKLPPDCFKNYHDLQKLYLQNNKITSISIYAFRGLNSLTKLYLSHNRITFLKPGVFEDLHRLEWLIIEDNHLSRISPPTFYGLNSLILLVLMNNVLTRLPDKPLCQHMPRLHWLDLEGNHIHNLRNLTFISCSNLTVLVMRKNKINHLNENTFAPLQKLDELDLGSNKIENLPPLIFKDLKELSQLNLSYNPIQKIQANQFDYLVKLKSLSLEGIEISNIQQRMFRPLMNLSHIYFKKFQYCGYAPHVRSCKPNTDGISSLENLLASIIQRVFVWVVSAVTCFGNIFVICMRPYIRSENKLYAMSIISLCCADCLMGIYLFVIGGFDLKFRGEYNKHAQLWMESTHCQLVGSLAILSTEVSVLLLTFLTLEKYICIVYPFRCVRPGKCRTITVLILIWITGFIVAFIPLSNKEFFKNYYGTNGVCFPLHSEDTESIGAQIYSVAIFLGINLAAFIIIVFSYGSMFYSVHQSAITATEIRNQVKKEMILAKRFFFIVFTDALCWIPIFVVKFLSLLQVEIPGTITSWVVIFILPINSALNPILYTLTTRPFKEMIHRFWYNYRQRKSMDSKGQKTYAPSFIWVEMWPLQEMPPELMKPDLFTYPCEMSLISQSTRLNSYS
# RXFP1 agonist = agonists of human relaxin receptor RXFP1; HEK293T-RXFP1 cAMP TR-FRET, 30 min; response scale: percent of porcine relaxin response, buffer zero; 370,000 compounds, 0.3% hits; Potency, µM (highest dose often 57.5 µM), most hits filed as activators; Q9HBX9; AID 2676; active = well fitted activation curve with a large enough effect; inconclusive = small, poorly fitted or top-dose-only effect; note: nearly all actives have a fitted effect of over 60% in size
#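 HEK293 cells stably expressing RXFP1, treated 30 min at 37C with compounds plus PDE4 inhibitor Ro 20174; cAMP measured by HTRF TR-FRET. Normalized to buffer and 29 nM porcine relaxin; EC50 by Hill fit.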
# gsp agonist = gsp mutant agonism; gsp mutant cells, cAMP HTRF, 30 min; Potency, µM (titrated, usually from 76.9 µM), usual class: activators; 340,000 compounds, 0.13% hits; AID 624287; active = well fitted activation curve with a large enough effect; inconclusive = small, poorly fitted or top-dose-only effect, or another doubt; inactive = no such curve, though single readings can be large or run the other way; cell line not stated here;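 note: phosphodiesterase inhibitor Ro 20-1724 added with compounds to block cAMP breakdown; nearly all actives have a fitted effect of over 60% in size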
#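 Cells stably selected in G418 were plated at 2000/well, grown 16-24 hr, then given compounds in DMSO with the PDE inhibitor […] (300 uM solution added) for 30 min at 37C; cAMP was read by HTRF.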
# Hits are given with their value; - = inactive; ? = inconclusive; . = no result shown; ! = a repeat was not active; [ ] = remark or other dose.
SMILES,gsp antag,RXFP1 antag,RXFP1 agonist,gsp agonist
CN(CCC#N)C(=O)CSc1ncnc2sc(-c3ccccc3)cc12,-,-,-,-
CCOC(=O)Cc1csc(NC(=O)COc2ccccc2)n1,-,-,-,?
CC(C(=O)Nc1nc(-c2ccc(F)c(F)c2)cs1)N1C(=O)C2CC=CCC2C1=O (stereo unspecified),35µM,?,-,-
Cn1ncc2cc(NC(=S)NC(=O)c3ccccc3)ccc21,40µM,-,-,-
CCCCn1c(=N)n(CCOc2ccc(C)cc2)c2ccccc21,-,-75,-,-
Cc1nn(S(=O)(=O)c2cccs2)c(C)c1Sc1ccc([N+](=O)[O-])cc1,25µM,-,-,-
Fc1ccc(CNc2nc(-c3ccccc3)cc(C(F)(F)F)n2)cc1,.,.,-,.
Cc1cc(N/N=C/c2ccc(O)c(C)c2O)nc(-c2ccccc2O)n1,-,-72,-,?
CC(=O)OCC(=O)Nc1cc(C#N)cc(NC(=O)COC(C)=O)c1Cl,.,-,.,.
O=C(NC(=S)Nc1ccc2c(c1)OCCO2)c1ccccc1,32µM,-,-,-
Cc1c(C(=O)Nc2cccc(Cl)c2)c2ccccn2c1CCc1ccncc1,28µM,-,-,-[15.4 µM]
N#Cc1c2n(c3c(N)ncnc13)CCCCC2,-,-,18µM,-[15.4 µM]
Cc1nc(C)c(-c2ccc(SCC(=O)Nc3ccccc3F)nn2)s1,.,-,-,.
N#Cc1ccsc1NC(=O)CN1CCN(Cc2ccccc2)CC1,-,-,-,-[15.4 µM]
O=C(Nc1ccccc1)c1ccc(=O)n(Cc2ccc(F)c(F)c2)c1,-,-61.9,-,-
Cc1ccc(-c2cc(C(=O)NCc3cnn(C)c3)c3cc(Br)ccc3n2)cc1,?,-,22µM!,-[15.4 µM]
Cc1ccc(CS(=O)(=O)c2ncc(Cl)c(C(=O)Nc3nnc(C(C)C)s3)n2)cc1,18µM,-93,-,-[15.4 µM]
CCc1cc2cc3c(cc2nc1SCC(=O)Nc1c[nH]c(=O)[nH]c1=O)OCO3,-,-,?,-
Cn1cc(CNC(=O)c2cc(-c3ccccc3)nc3ccc(Br)cc23)cn1,-,-,?,-[15.4 µM]
COc1ccc(NC(=O)c2ccc(-c3nn(C)c(=O)c4ccccc34)cc2)cc1,-,-,-,-[15.4 µM]
CCc1cccc(NC(=O)Cn2c(-c3ccc(F)cc3)cc(C(C)=O)c2C)c1,.,-,-,.
CC(=O)c1ccc(NC(=O)Nc2ccc3c(c2)N(C)C(=O)CS3)cc1,35µM,-70,-,?
COc1cccc(N2CCN(c3ncnc4c3cnn4-c3ccc(C)cc3C)CC2)c1,7.9µM,.,-,-
CN1C(=O)CC(C)(c2ccccc2)C1=O (stereo unspecified),.,-,.,.
O=C(CN1CCCCC1)Nc1ccccc1,-,-,-,-
SMILES,gsp antag,RXFP1 antag,RXFP1 agonist,gsp agonist
Cc1ccccc1N1CC(C(=O)Nc2nnc(SCCN3CCOCC3)s2)CC1=O (stereo unspecified),32µM,-,-,?
COc1cccc(CN2CCCN(S(=O)(=O)c3ccc(Br)cc3)CC2)c1,40µM,-,-,-
CCCSCCCNC(=O)c1cc2n(n1)CCCN(Cc1ccc(C)cc1)C2=O,.,-,-,.
CSc1nc(-c2ccccc2)c(C#N)c(=O)[nH]1,-,-,?,?
COc1cc(NC(=O)CSc2nc(-c3ccco3)cc(C(F)(F)F)n2)cc(OC)c1OC,.,-,-,.
O=C(Cc1ccc(Cl)cc1)N/N=C/c1ccccc1,-,-,-,-
Cc1ccc(Oc2c(C(F)(F)F)oc3cc(OCC(=O)NC4CCCCC4)ccc3c2=O)cc1,.,-,-,.
O=C1c2[nH]nc(-c3ccccc3O)c2C(c2cccc(O)c2)N1Cc1ccncc1 (stereo unspecified),.,-,-,.
Cc1cccc(NC(=O)c2cc(-c3ccc4c(c3)OCCO4)on2)c1,.,.,-,.
CCOCCn1ccc2c(OCC(=O)Nc3cc(OC)ccc3OC)cccc2c1=O,16µM,-,-,-[15.4 µM]
CCCCNc1c(-c2cccc(-c3cc(C(C)=O)cs3)c2)nc2ccc(C)cn12,35µM,.,-,.
CCOC(=O)c1c(C)oc2ccc(N(C(=O)Oc3ccccc3)S(=O)(=O)c3ccccc3)cc12,.,.,-,.
C#CC1(O)CC[C@H]2[C@@H]3CCC4=CCCC[C@@H]4[C@H]3CC[C@@]21C (stereo partly specified),.,-,.,.
CC(=O)Nc1ccn(C2COC(COC(=O)c3ccccc3)O2)c(=O)n1 (stereo unspecified),.,-,.,.
CCOc1ccccc1NC(=O)CN1C(=O)C2(SCC(=O)N2c2ccc(C)cc2)c2ccccc21 (stereo unspecified),.,.,-,.
O=C(O)c1cc(-c2ccc3c(c2)OCO3)nc2ccc(Br)cc12,-,-,16µM,10µM
CCSc1nnc(NC(=O)c2nc(S(=O)(=O)Cc3ccc(F)cc3)ncc2Cl)s1,40µM,?,-,-[15.4 µM]
Cc1cc(/C=N\NC(=O)COc2cccc3cccnc23)c(C)n1-c1ccc(Br)cc1,-,-,-,?
CCN(CC)C(=O)CSc1ncnc2sc(-c3ccccc3)cc12,40µM,-,-,-
Fc1ccc(CN2CCN(c3ncnc4scc(-c5ccc(F)cc5)c34)CC2)cc1,-,-67.9,-,-
O=C(Nc1ccccc1)Nc1ncc([N+](=O)[O-])s1,28.2µM,-,-,-[15.4 µM]
COc1ccc(OC)c(NC(=O)N2CC(C)Oc3ccc(C)cc32)c1 (stereo unspecified),.,?,-,.
O=C(O)c1ccc(Cn2c(SCc3cc(=O)n4cc(Br)ccc4n3)nc3ccsc3c2=O)cc1,.,.,16µM,.
CC(C)c1ccc(NC(=O)c2ccc(F)c(S(=O)(=O)N3CCc4ccccc4C3)c2)cc1,.,-,-,.
S=c1nc[nH]c2c1[nH]c1ccccc12,-,-,7.08µM,12.6µM
SMILES,gsp antag,RXFP1 antag,RXFP1 agonist,gsp agonist
O=C(OCC1(COC(=O)c2cccnc2)CCCC(COC(=O)c2cccnc2)(COC(=O)c2cccnc2)C1O)c1cccnc1,.,-,.,.
Cc1cc(N2CCN(C(c3ccccc3)c3ccccc3)CC2)n2ncnc2n1,-,?,-,-
CCCOc1ccc(NC(=O)CC2C(=O)N(CC)C(=S)N2CCCN2CCN(Cc3ccccc3)CC2)cc1 (stereo unspecified),-,-65,-,-
Cc1ccc(NC(=O)Cn2cc3c(n2)CCCC3)cc1Cl,.,-,-,.
N#Cc1c(-c2cccs2)nc(SCc2ccc(Cl)cc2)[nH]c1=O,-,-,16µM,-[15.4 µM]
O=C(Nc1nc(-c2ccc(F)cc2)cs1)c1cccc(N2C(=O)CCC2=O)c1,?,-,-,-
CC(C)OC(=O)C(C(=O)C(F)(F)F)c1cc(NS(=O)(=O)c2ccc3ccccc3c2)c2ccccc2c1O (stereo unspecified),-,-85,-,-
Cc1ccc(C(=O)c2coc3cc([N+](=O)[O-])c(O)c([N+](=O)[O-])c23)cc1,35µM,-,-,-
COc1ccc(Nc2c(-c3ccc(C)o3)nc3cc(C)ccn23)cc1,.,-,-,.
Cc1nn(C)c(C)c1N1C(=O)c2cccc3c(Br)ccc(c23)C1=O,-,-,-,12.6µM
O=C(C1CCCCC1)N(Cc1cccnc1)c1nc2c(F)cc(F)cc2s1,.,-102,-,.
